About 83,000 compounds went through this panel and 20% of them were active in at least one assay; those are over-represented in the sample as a whole.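 Results are percent growth after 48 hours of single-concentration exposure. 100 means growth as in untreated cells, lower positive values show inhibition; negative values down to -100 show cell death.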 A number with no mark means an inactive call. The source made the active and inactive calls. Rule for the calls: active = growth percent below 10; inactive = the rest.
tested on: HL-60(TB) leukemia; experiment: NCI-60 one-dose screen, 48 h (100 = growth as untreated, 0 = no growth, -100 = all killed); settings: 10 µM unless noted

Row | SMILES | growth
1 | COc1cc(C(C)c2ccc3c(ccn3C)c2)cc(OC)c1OC (stereo not given) | -12.1% (active)
2 | CCN(CC)CCCCCCNc1cc(OC)c(Cl)c2cccnc12 | 119%
3 | O=C(CSc1nnc(-c2cccnc2SCc2ccccc2)o1)Nc1nc(Cl)cc(Cl)n1 | 98.3%
4 | Nc1cc(C(=O)NC[C@H]2CN(c3ccc(N4CCC(C(=O)O)CC4)cc3)C(=O)O2)ccc1Cl | 97.9%
5 | COc1ccc(Nc2ncc(C#N)c(NCCCNC(=O)C3CCC3)n2)cc1 | 41%
6 | CCCCn1c(NC(C)=O)c(S(=O)(=O)c2ccccc2)c2nc3ccccc3nc21 | 88.5%
7 | Cc1ccc(C(=O)N/N=C/c2cccc(Oc3ccccc3)c2)cn1 | 9.21% (active)
8 | Cc1c(O)c(=O)ccn1C1CCC(CC2CCC(n3ccc(=O)c(O)c3C)CC2)CC1 (stereo not given) | -0.371% (active)
9 | COc1ncc(-c2ccc3ncnc(Nc4cccc(Cl)c4)c3c2)cc1NS(=O)(=O)CCN1CCOCC1 | 23.9%
10 | O=C(Nc1ccc(I)cc1F)c1cc(I)ccc1O | -25.2% (active)
11 | C=CC[N+](C)(C)C | 107%
12 | Cc1ccccc1C1N=C2Oc3ccccc3C=C2C(=O)N1 (stereo not given) | 2.2% (active)
13 | FC(F)(F)c1ccc(-c2nc(-c3nc4cc(Cl)c(Cl)cc4[nH]3)c3ccccn23)cc1 | 104%
14 | CC(=O)/C(=C/c1ccccc1)C(=O)CC(C)C | 38.8%
15 | O=C(Cc1ccc(NC(=O)c2cccc(Cl)c2)cc1)NCc1ccccc1 | -14% (active)
16 | O=[N+]([O-])c1ccc(N/N=C/c2cccc3ccccc23)nc1 | 26.4%
17 | CCOc1cc2c(cc1OCC)C(c1cc(C)c(O)c(C)c1)NCC2 (stereo not given) | 81.7%
18 | O=C1/C=C/[C@@H](O)[C@@H]2C[C@@H](O)C[C@H]2/C=C/CCC[C@H](CCc2ccc3ncccc3c2)O1 | -52.3% (active)
19 | CCOC(=O)c1sc(-c2ccc(OS(=O)(=O)c3cccs3)c(C=O)c2)nc1C | -34.1% (active)
20 | O=C1c2ccccc2-c2cn(Cc3ccccc3)c3cccc(c23)C1c1cccnc1 (stereo not given) | 16.3%

Row | SMILES | growth
21 | CCn1c(SC/C(=N/O)c2ccccc2)nnc1-c1ccccc1 | 103%
22 | COc1ccccc1C(=O)O/N=C(\N)Cc1cccc2ccccc12 | 96.3%
23 | O=S=Nc1ccc([N+](=O)[O-])cc1 | 102%
24 | COc1ccc(C2C(C#N)=C(N)Oc3c2sc2c(C)cccc32)cc1 (stereo not given) | -13.9% (active)
25 | Cc1cc(=O)n(C(=S)Nc2ccc(Cl)cc2)c2cc(O)ccc12 | 111%
26 | C#C[C@]1(O)CC[C@H]2[C@@H]3CC=C4c5nc(Nc6ncccn6)sc5CC[C@]4(C)[C@H]3CC[C@@]21C | 60.4%
27 | Nc1nc(N)c2c(n1)NC(c1cccc(Nc3ccnc4cc(C(F)(F)F)ccc34)c1)CC(c1ccc(F)cc1)=N2 (stereo not given) | 17.8%
28 | O=C1CSC(c2ccccc2)N1c1ccccc1 (stereo not given) | 99.7%
29 | O=C1/C(=C/c2ccc(Br)cc2)COc2ccc(O)c(O)c21 | -23.2% (active)
30 | CCOC(=O)C1=C(C)NC(=O)NC1c1cc(=O)oc2ccc(C)cc12 (stereo not given) | 97.6%
31 | O=c1[nH]cnc2nc[nH]c12 | 117%
32 | CC[C@H](C)[C@H](NC(=O)[C@H](CCCNC(=N)N)NC(=O)[C@H](Cc1c[nH]c2ccccc12)NC(=O)[C@@H](NC(=O)[C@H](CCCCN)NC(=O)[C@H](CCCCN)NC(=O)[C@@H](NC(=O)[C@@H](NC(=O)[C@@H](NC(=O)[C@H](CCCCN)NC(=O)[C@H](Cc1ccccc1)NC(=O)[C@H](CCCCN)NC(=O)[C@H](CCCCN)NC(=O)[C@H](Cc1ccccc1)NC(=O)[C@@H](NC(=O)[C@@H](N)CCCCN)[C@@H](C)CC)[C@@H](C)O)[C@@H](C)CC)[C@@H](C)CC)C(C)C)C(=O)N[C@@H](Cc1ccccc1)C(=O)NCC(=O)N[C@@H](CCCNC(=N)N)C(=O)N[C@@H](Cc1ccccc1)C(N)=O | 14.9%
33 | CC1OC(n2c3ccccc3c3c4c(c5c6ccccc6[nH]c5c32)C(=O)N(CCN2CCOCC2)C4=O)CC(O)C1O (stereo not given) | 24.3%
34 | COc1cc(Cl)cc(-c2nn(-c3cccc(NC(=O)c4ccc(N5CCOCC5)c(C(F)(F)F)c4)c3)cc2-c2ccncc2)c1 | 2.73% (active)
35 | O=S(=O)(NCCCNc1nccc(-c2c(-c3ccc(F)cc3)nc3sccn23)n1)c1ccc(F)cc1 | 35.5%
36 | Cc1ccnc2c(NC(C)CCCN)cc(O)c(O)c12 (stereo not given) | 7.56% (active)
37 | CC[C@H](Nc1nc(N)nc(C)c1C#N)c1nc2cccc(CN(C)c3ncc(C(=O)NO)cn3)c2c(=O)n1-c1ccccc1 | 0.763% (active)
38 | O=C(O)C(c1ccccc1)C(O)c1ccccc1 (stereo not given) | 97.8%
39 | O=C(CCCCCCC(=O)Nc1ccccc1)NO | -0.31% (active)
40 | O=C1NC(=S)N[C@H]1CC(=O)n1cnc2ccccc21 | 109%

— PubChem BioAssay (NCI)
